High-throughput results: PubChem BioAssay, National Center for Advancing Translational Sciences (NCATS)
Only some compounds are listed: those with a hit (about 9.9% of all), similar ones and a draw of the others.
SW480 rerep: inducers of DNA re-replication in SW480 colon cancer cells; 1.8% of 340,000 active; AID 624297; SW480 DNA re-replication, Hoechst DNA content imaging, 48 h; Potency, µM (doses to about 46.1 µM), for inactives: top-dose re-replication activation, actives largely listed as activators; further: potency means the concentration at half of the fitted maximal effect; % of control where 0% means no effect; nearly all actives have a fitted effect of over 55% in size
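Treated cells incubate 48 hr (37 C, 5% CO2), are stained 40 min with Hoechst, and nuclear fluorescence is enumerated; a rise in nuclei with high DNA signal marks re-replication.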
KB-V1 MDR tox: kills drug-selected multidrug resistant KB-V1 cells; KB-V1 MDR cells viability, CellTiter-Glo, 72 h; Potency, µM (top dose mostly 46.1 µM), actives largely listed as cytotoxic; 3.4% of 400,000 active; AID 1347076; further: potency means the concentration at half of the fitted maximal effect; on the % scale 0 is the no-effect control and ±100 the full control effect; nearly all actives have a fitted effect of over 60% in size
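Drug-selected KB-V1 cells, grown in DMEM lacking phenol red with 10% FBS, receive compound titrations; after three days at 37 degrees C, surviving cell ATP is quantified by CellTiter-Glo luminescence and responses normalized and curve-fitted.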
MCF10A rereplic: inducers of DNA re-replication in MCF 10A breast cells | MCF 10A DNA re-replication, Hoechst nuclear intensity, 48 h | Potency, µM (titrated, usually from 46.1 µM), inactives show top-dose activity, positive = re-replication, usual class: activators | 2.9% of 350,000 active; further: potency means the concentration at half of the fitted maximal effect; % of control where 0% means no effect; nearly all actives have a fitted effect of over 50% in size
KB-3-1 cytotox: KB-3-1 parental cell cytotoxicity | 1.4% of 400,000 active | Potency, µM (doses to about 46.1 µM), usual class: cytotoxic | KB-3-1 viability, CellTiter-Glo ATP luminescence, 72 h | AID 1347075; further: potency means the concentration at half of the fitted maximal effect; on the % scale 0 is the no-effect control and ±100 the full control effect; nearly all actives have a fitted effect of over 60% in size
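Parental KB-3-1 viability, qHTS format: 72 h compound exposure, 37 °C; CellTiter-Glo; media-only wells and DMSO plates as controls; concentration-effect fits on corrected data.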
IL-1B inflam inh: inflammasome signaling inhibition, IL-1 beta readout; THP-1 LPS/ATP IL-1B secretion, AlphaLISA, 16 h; active compounds read low; activity change, % at 57.5 µM; 4.7% of 360,000 active; in the data active means activity change below about -50%; inconclusive means mostly about -30% to -49%; further: on the % scale 0 is the no-effect control and ±100 the full control effect
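Secreted IL-1B measured by AlphaLISA bead assay after 16 h compound exposure of THP-1 cells; compounds (final up to 57.5 uM) added 1 h before LPS (250 ng/mL) and ATP (1.25 mM) stimulation; lower signal means less secretion.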
Numbers without * were called inactive; i = inactive; ? = inconclusive; . = no result shown; ! = not active in a repeat. Unless noted, the call rests on the fitted dose curve; in most records, active means well fitted curve in the direction sought with a large enough effect; inconclusive means small, poorly fitted or top-dose-only effect, or another doubt; inactive means no such curve, though single readings can be large; an effect the other way counts as inactive or inconclusive.

SMILES	SW480 rerep	KB-V1 MDR tox	MCF10A rereplic	KB-3-1 cytotox	IL-1B inflam inh
COc1cc(/C=C(\C#N)c2nc(-c3cc4ccccc4oc3=O)cs2)ccc1O	-4.2%	i	0.92µM*	i	23.2
Cc1ccccc1CN1CCc2c(OCC(=O)N3CCCc4ccccc43)cccc2C1=O	15.1%	?	?	20.6µM*	?
CN1CCC(=C2c3ccccc3C=Cc3ccccc32)CC1	?	?	?	i	?
CCOC(=O)CSc1nc2cc(C(=O)OC)ccc2c(=O)n1CCN1CCOCC1	-3.1%	16.4µM*	1.4%	i	-5.3
COc1ccc(OCC(=O)Nc2ccc(NC(=O)c3cccs3)c(OC)c2)cc1	-1.5%	i	-1.4%	i	-2.3
CNc1nc(SC)nc2ccccc12	-69.2%	i	-39.0%	i	-3.8
CN(C)/C=N/C(=S)Nc1ccc(Cl)c(Cl)c1	4.3%	i	8.6%	i	-91.2*
CC(=O)c1sc(N/N=C\c2ccc(N(C)C)cc2)nc1C	?	i	16.4µM*	i	36.8
Nc1ccc2c(c1)C(=NO)c1cc([N+](=O)[O-])ccc1-2	10.3µM*	i	11.0%	i	-73.4*
Cc1ccc(-c2cc(C(=O)N(C)Cc3cnn(C)c3C)c3cc(Br)ccc3n2)cc1	9.2%	?	16.4µM*	?	23.5
COc1cccc2c3c(c(C)nc12)CC(C)O3 (centres undefined)	-3.2%	i	2.1%	i	10.0
Nc1ccc2nc(-c3ccc(Cl)cc3)[nH]c2c1	1.7%	i	?	18.4µM*	-17.6
COc1ccc(S(=O)(=O)N2CCCC(N(C)CCc3ccccc3)C2)cc1OC (centres undefined)	2.1%	i	20.2%	i	8.7
Nc1nc(NCc2ccccc2)nc(NCc2ccccc2)c1[N+](=O)[O-]	-0.1%	16.4µM*	7.5%	i	-4.4
Cn1cccc1-c1cc(C(=O)N/N=C/c2ccc(Cl)cc2)[nH]n1	-6.2%	?	?	i	-18.8
COCCn1c(=NC(=O)c2ccc(S(=O)(=O)N3CCc4ccccc4C3)cc2)sc2cc(OC)ccc21	-4.3%	?	?	i	7.7
CN(C)C(=O)CCc1ccc2c3c([nH]c2c1)[C@]1(CCC2CCCC2)[C@@H](C(=O)N2CCOCC2)C[C@H](CC(=O)NCc2cccc(C(F)(F)F)c2)C(=O)N1CC3	7.1%	i	?	i	-55.8*
O=S(=O)(Cc1ccccc1)Nc1cccc(F)c1	-1.6%	?	-1.6%	i	-2.8
O=C(O)c1ccc(Nc2cc(Cl)c3nonc3c2[N+](=O)[O-])cc1	?	i	-6.0%	i	5.2
COc1ccc(-c2nnc(SCC(=O)O)n2Cc2ccccc2)cc1	1.5%	i	2.8%	i	11.3
O=C(Nc1ncc(Cc2ccc(F)cc2)s1)c1ccc2c(c1)CC(c1ccccc1)OC2=O (centres undefined)	.	i	.	i	.
Nc1nc2ccccc2n1/N=C/c1ccc(-c2ccccc2)o1	?	20.6µM*	?	?	-29.1
CC[C@H](C)[C@H](NC(N)=O)C(=O)Nc1ccccc1F	-9.1%	i	-7.7%	i	20.8
COc1ccc(CCN2C(=O)NC(NC(C)=O)(C(F)(F)F)C2=O)cc1OC (centres undefined)	1.3%	?	3.2%	i	16.8
Cc1cc2nc(-c3ccc(SCc4ccc(C(=O)O)cc4)nc3)[nH]c2cc1C	?	i	12.5%	?	70.8
SMILES	SW480 rerep	KB-V1 MDR tox	MCF10A rereplic	KB-3-1 cytotox	IL-1B inflam inh
Cc1ccc(NC(=O)CSc2nc(-c3ccco3)nc3cc(=O)[nH]n23)cc1C	.	i	.	i	.
CN1CCN(C(=O)Nc2cccc(-c3ccccc3)c2)CC1	16.4µM*	i	?	i	-0.6
CN(C)c1cccc(NC(=O)c2cccc3c(-c4ccc(F)c(F)c4)coc23)c1	.	i	.	i	-12.9
Cc1cccc(CNC(=O)c2cccc(NC(=O)N3CCSc4ncccc43)c2)c1	.	i	.	i	.
COc1ccc(/C=C/c2c(-c3ccc(OC)cc3)sc3ccc(N4CCOCC4)cc23)cc1	0.9%	i	8.2µM*	i	-4.2
Cc1[nH]n2c(=O)c3c(nc2c1-c1ccc(F)cc1)CCCC3	-3.3%	i	-8.9%	?	8.1
Cc1onc(-c2ccccc2)c1C(=O)OCCOc1cccc(Cl)c1	6.51µM*	i	20.6µM*	?	5.7
CCN(CC)Cc1cc(Nc2c3ccccc3nc3c4ccccc4n(C)c23)cc(CN(CC)CC)c1O	?	i	?	?	-112.5*
Nc1ncnc2c1ncn2[C@@H]1O[C@H](C(=O)N2CCN(c3ccc(Cl)cn3)CC2)[C@@H](O)[C@H]1O	.	i	.	i	2.0
COc1cc(/C=C2\SC(N)=NC2=O)ccc1O	25.7%	?	?	?	-83.0*
Cc1cc(N2CCCC2=O)cc(C)c1S(=O)(=O)NCCOc1ccc(C(C)(C)C)cc1	16.8%	?	?	?	-54.4*
COc1ccc2[nH]c(CN3CCC(CO)(CCOc4ccccc4)CC3)c(C)c2c1	-41.6%	?	20.6µM*	i	-202.2*
CN(c1ccc(OCC(=O)N2CCOCC2)cc1)S(=O)(=O)c1ccc(Cl)cc1	-7.4%	i	0.1%	i	12.0
O=C(/C=N/O)Nc1ccc2sc3ccccc3c2c1	-139.2%	i	11.0%	i	-99.7*
COc1ccccc1N1CCN(CCNC(=O)Nc2cccc(C)c2C)CC1	?	i	?	i	-85.8*
Cc1ccc(C2CC(=O)C=C(NCc3ccccc3)C2)cc1 (centres undefined)	23.1µM*	20.6µM*	20.6µM*	14.6µM*	-17.1
O=C(Cn1c(=O)oc2cc(S(=O)(=O)N3CCCCCC3)ccc21)Nc1cccc(C(F)(F)F)c1	.	i	.	i	.
O=C(Nc1ccccc1)Nc1cnccn1	0.9%	i	-12.7%	i	-27.7
CCc1cccc(NC(=O)c2ccc(Cn3nc(C)cc3C)o2)c1	-81.3%	14.6µM*	6.6%	i	9.2
O=C(O)CCNc1nc(-c2ccccc2)nc2ccccc12	-3.7%	i	1.1%	i	3.8
Fc1ccc(N/N=C2/CC(c3ccccc3)Oc3ccccc32)c(F)c1 (centres undefined)	0.5%	i	?	i	-52.0*
